From PubChem BioAssay (Tox21) come the findings set out here.

Values without a mark were called inactive. Records with an inconclusive call do not appear. Activity calls are given as the source filed them. Unless noted, calls follow the shape of the dose curve; as a rule, active = well fitted curve in the direction sought with a large enough effect in the repeat runs; inconclusive = weak or mixed curves; inactive = no such curve, though single readings can be large; an effect the other way counts as inactive or inconclusive.

The nature of test [1]: qHTS assay to test for compound auto fluorescence at 535 nm (green) in HEK293 cells (AID 720680). The conditions noted are these: green autofluorescence 485/535 nm; series mostly up to 91.3 µM. (Quantitative high-throughput screening tests each substance at several concentrations.)
The nature of test [2]: qHTS assay to test for compound auto fluorescence at 460 nm (blue) in HEK293 cell free culture (AID 720681). The conditions noted are these: cell-free medium, autofluorescence 405/460 nm (blue); series mostly up to 91.3 µM. Summed up: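 Blue fluorescence (Ex 405/Em 460 nm, triamterene-equivalent) was read immediately after pin transfer of compound or DMSO into medium (DMEM, 10% FBS) without cells.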

Test [3] is described as follows: qHTS assay to test for compound auto fluorescence at 535 nm (green) in HEK293 cell free culture (AID 720682). As to conditions: cell-free medium, green autofluorescence 485/535 nm, stronger effect = higher value; series mostly up to 91.3 µM. The method, boiled down: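 Compounds were pin-transferred into cell-free DMEM with 10% FBS, and green fluorescence was read at excitation 485 nm and emission 535 nm. Intensities were expressed as fluorescein-equivalent values.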

Test [4] is described as follows: qHTS assay to test for compound auto fluorescence at 590 nm (red) in HEK293 cell free culture (AID 720683). As to conditions: cell-free medium autofluorescence, Ex540/Em590 red; series mostly up to 91.3 µM. The method, boiled down:
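Red-channel autofluorescence of compounds in culture medium (DMEM, 10% FBS), no cells, measured at 540/590 nm. Rose Bengal sodium is the reference fluorophore for equivalence.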

The nature of test [5]: qHTS assay to test for compound auto fluorescence at 590 nm (red) in HepG2 cell free culture (AID 720684). As to conditions: cell-free medium autofluorescence, red 540/590 nm; series mostly up to 91.3 µM. Summed up:
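No cells present: MEM + 10% FBS only. Compound pinned in, red label read (540/590 nm). Activity = fluorescence equivalent to Rose Bengal sodium.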

Test [6] can be described thus: qHTS assay to test for compound auto fluorescence at 460 nm (blue) in HepG2 cell free culture (AID 720685). As to conditions: Cell-free culture medium, blue autofluorescence 405/460 nm; series mostly up to 91.3 µM. Summed up: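 Cell-free plates of MEM plus 10% FBS received 23 nL compound or DMSO vehicle; blue-channel (405/460 nm) intensity scored against triamterene as reference fluorophore.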

Test [7] is described as follows: qHTS assay to test for compound auto fluorescence at 535 nm (green) in HepG2 cell free culture (AID 720686). The conditions noted are these: Cell-free medium, green autofluorescence 485/535 nm; series mostly up to 91.3 µM.
Test [8] is described as follows: qHTS assay to test for compound auto fluorescence at 460 nm (blue) in HepG2 cells (AID 720687). The conditions noted are these: autofluorescence 405/460 nm, 1 h; series mostly up to 91.3 µM. Summed up:
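Blue-channel autofluorescence (Ex/Em 405/460 nm, triamterene-equivalent) was measured after 1 hr compound exposure at 37 C, 5% CO2. Cells were HepG2, plated overnight at 37 C in MEM plus 10% FBS.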

Test [9] in a line: qHTS assay to identify small molecule antagonists of the glucocorticoid receptor (GR) signaling pathway - cell viability counter screen (AID 720693). Also: nearly all actives have a fitted effect of over 55% in size. As to conditions: GR-bla HeLa viability, CellTiter-Glo luminescence, 18 h, with 5 nM dexamethasone present; series mostly up to 58.5 µM.
Test [10] can be described thus: qHTS assay for identifying genotoxic compounds that show differential cytotoxicity against isogenic chicken DT40 cell lines with known DNA damage response pathways - wild type cell line (AID 743012). Also: nearly all actives have a fitted effect of over 60% in size. The conditions noted are these: DT40 wild type chicken cells viability, CellTiter-Glo, 40 h; series mostly up to 68.4 µM. The method, boiled down: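 Cytotoxicity in repair-proficient parental chicken DT40 cells serves as the comparator for Rad54/Ku70- and Rev3-deficient lines. Cells were exposed to compounds for 40 h at 37 C/5% CO2, and ATP-based luminescence (CellTiter-Glo) measured viability.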

Test [11] in a line: qHTS assay for identifying genotoxic compounds that show differential cytotoxicity against isogenic chicken DT40 cell lines with known DNA damage response pathways - Rev3 mutant cell line (AID 743014). Also: nearly all actives have a fitted effect of over 55% in size. As to conditions: chicken DT40 Rev3-/- viability, CellTiter-Glo, 40 h; series mostly up to 68.4 µM.
A short description of test [12]: qHTS assay for identifying genotoxic compounds that show differential cytotoxicity against isogenic chicken DT40 cell lines with known DNA damage response pathways - Rad54/Ku70 mutant cell line (AID 743015). Also: nearly all actives have a fitted effect of over 60% in size. Also: potency is read from the fitted curve at half-maximal effect. As to conditions: DT40 Rad54/Ku70 mutant viability, CellTiter-Glo, 40 h; series mostly up to 66.8 µM.
A short description of test [13]: qHTS assay to identify small molecule antagonists of the androgen receptor (AR) signaling pathway - cell viability counter screen (AID 743033; also: nearly all actives have a fitted effect of over 45% in size). As to conditions: AR-bla HEK293 viability, CellTiter-Glo luminescence, 16 h; series mostly up to 58.5 µM.
Test [14] is described as follows: qHTS assay to identify small molecule antagonists of the androgen receptor (AR) signaling pathway using the MDA cell line - cell viability counter screen (AID 743041; also: nearly all actives have a fitted effect of over 45% in size). The conditions noted are these: MDA-kb2 viability, CellTiter-Fluor, 16 h, cells co-treated with R1881 androgen agonist; series mostly up to 70.3 µM. Summed up:
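Using the breast carcinoma line MDA-kb2 AR-luc, test chemicals were co-incubated with R1881 for 16 h; CellTiter-Fluor reagent, added at 15.5 h, provided a fluorescence measure of live cells.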

Test [15] deals with Glucocorticoid receptor (Homo sapiens) (UniProt P04150). The test is described as follows: qHTS assay to identify small molecule agonists of the glucocorticoid receptor (GR) signaling pathway (AID 720691; active = well fitted activation curve with a large enough effect in the signal ratio in the repeat runs, not every such curve was filed as active; the % refers to the signal ratio; also: potency is read from the fitted curve at half-maximal effect). The conditions noted are these: GR-bla HeLa, beta-lactamase reporter ratio, 18 h; series mostly up to 62.4 µM. The method, boiled down:
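Steps: seed GR-bla HeLa cells, incubate 4 h at 37 C/5% CO2; pin-transfer DMSO-dissolved compounds; incubate 18 h at 37 C; add LiveBLAzer B/G FRET substrate; after 2 h at room temperature, measure fluorescence.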

For test [16] the target is unchanged. The test is described as follows: qHTS assay to identify small molecule antagonists of the glucocorticoid receptor (GR) signaling pathway (AID 720692; active = well fitted inhibition curve with a large enough effect in the signal ratio in the repeat runs, not every such curve was filed as active; the % refers to the signal ratio). As to conditions: GR-bla HeLa, beta-lactamase FRET ratio, dexamethasone-stimulated, 18 h; series mostly up to 58.5 µM. The method, boiled down:
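Antagonism was scored as loss of dexamethasone-driven (5 nM final) reporter signal in HeLa cells bearing a glucocorticoid response element–beta-lactamase construct, after 18 h compound exposure at 37 C and 2 h FRET substrate loading.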
% is scaled to controls: 0 for no effect and ±100 for the full control effect.

Glucocorticoid receptor (Homo sapiens), sequence (P04150 whole entry, looked up): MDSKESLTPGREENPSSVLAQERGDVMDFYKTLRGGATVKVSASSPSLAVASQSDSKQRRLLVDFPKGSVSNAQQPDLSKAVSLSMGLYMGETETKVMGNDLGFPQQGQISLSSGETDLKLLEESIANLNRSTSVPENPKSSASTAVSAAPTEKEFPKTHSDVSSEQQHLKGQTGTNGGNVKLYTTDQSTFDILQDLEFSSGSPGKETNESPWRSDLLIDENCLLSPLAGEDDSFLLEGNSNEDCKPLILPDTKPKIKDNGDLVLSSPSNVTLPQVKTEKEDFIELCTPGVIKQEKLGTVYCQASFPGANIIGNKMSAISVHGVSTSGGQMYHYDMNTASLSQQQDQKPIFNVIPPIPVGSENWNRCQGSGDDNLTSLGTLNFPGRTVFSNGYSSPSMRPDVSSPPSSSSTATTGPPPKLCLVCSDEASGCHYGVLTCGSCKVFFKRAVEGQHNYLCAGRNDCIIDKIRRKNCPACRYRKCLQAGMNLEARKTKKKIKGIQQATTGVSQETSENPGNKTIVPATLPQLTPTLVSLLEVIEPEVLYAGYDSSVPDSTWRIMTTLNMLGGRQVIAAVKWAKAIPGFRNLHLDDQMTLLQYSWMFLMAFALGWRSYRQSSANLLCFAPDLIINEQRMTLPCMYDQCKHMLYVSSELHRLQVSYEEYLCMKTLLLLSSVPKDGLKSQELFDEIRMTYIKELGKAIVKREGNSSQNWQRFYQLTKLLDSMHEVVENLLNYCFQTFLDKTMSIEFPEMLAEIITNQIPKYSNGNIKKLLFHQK

In the case of `COC(=O)C1CC(=O)C(C(=O)OC)CC1=O` (stereo unspecified), in test [1], the fluorescence, % of fluorescein was -0.0599% [at 3.72 µM]. Besides, the fluorescence, % of fluorescent control in test [2] is 1.67% [at 3.72 µM]; in [4] it was 0.0034% [at 3.72 µM]; in test [6] it was 2.39% [at 3.72 µM]; in test [8] it was 1.56% [at 3.72 µM]. The activity change in test [3] is -0.0001% [at 3.72 µM]. Also, in test [5], the fluorescence, % of Rose Bengal is 0.258% [at 3.72 µM]. In addition, in test [7], the fluorescence, % of fluorescein control is -0.0181% [at 3.72 µM]. The viability change, negative = cytotoxic was -6.7% [at 7.04 µM] in test [9] and 6.75% [at 8.47 µM] in [14]. The activity change, negative = cytotoxicity is -1.23% [at 8.52 µM] in [10], -1.14% [at 8.55 µM] in test [12] and -11.9% [at 7.04 µM] in [13]. Besides, the activity, negative = cytotoxicity in [11] is 6.72% [at 8.53 µM].

With `CCC(C)(CCC(C)C)C(=O)O` (stereo unspecified), the outcome in test [1], in test [2], in test [3], in test [4], in [5] and in [6] was inactive. For the same molecule, the molecule was called inactive in test [7], in test [8] and in [9]. For the same molecule, the Potency result in test [10], in test [12], in test [13] and in [14] was “inactive” in each case.

On to `Brc1ccc(-c2ccccc2)cc1`, for which the molecule was called inactive in test [1], in test [2], in test [3], in [4], in test [5] and in test [6]. Moreover, the molecule was called inactive in test [7] and in test [8]. Also, the Potency result in test [15], in test [10], in test [11], in test [13] and in [14] was “inactive” throughout.

Take `COc1ccc(Br)c(C)c1`: the outcome in test [1], in test [2], in [3], in test [4], in test [5] and in test [6] was inactive. The result in [7], in test [8] and in test [9] was inactive. The Potency result in [10], in test [11], in test [12] and in [13] was “inactive” in each case.

As for `CN(CCOc1ccc(NS(C)(=O)=O)cc1)CCc1ccc(NS(C)(=O)=O)cc1`, the result in test [1], in test [2], in [3], in test [4], in [5] and in [6] was inactive. Moreover, the call in test [7] and in test [8] was inactive. The Potency in test [15] was 7.56 µM (active); in test [12] it was 13.3 µM (active). In addition, the Potency result in [13] and in test [14] was “inactive” throughout.

`c1ccc2nccnc2c1`: the result in test [1], in test [2], in test [3], in [4], in test [5] and in test [6] was inactive. The outcome in test [7], in test [8], in test [16] and in [9] was inactive. Besides, the Potency entry in test [10], in test [11], in test [13] and in test [14] was “inactive” each time. Besides, the Potency in test [12] is 63.1 µM (active).

Take `CC(=O)c1ccc2c(c1)Cc1ccccc1-2`: the molecule was classed as inactive in test [1], in test [2], in [3], in [4], in test [5] and in test [6]. Further, the outcome in [7] and in [8] was inactive. Besides, the Potency result in test [11], in test [12], in test [13] and in test [14] was “inactive” each time.

As to `Cc1nc2n(c(=O)c1CCN1CCC(c3noc4cc(F)ccc34)CC1)CCC[C@H]2O`, the call in test [1], in test [2], in test [3], in [4], in [5] and in test [6] was inactive. The outcome in [8], in test [16] and in test [9] was inactive. For the same molecule, the Potency entry in test [15], in test [10], in [11], in test [12] and in [13] was “inactive” in each case.
